Test results reported in PubChem BioAssay (NCI).
This is part of a sample that, as a whole, favours compounds with a hit. Of some 83,000 tested, about 20% had one in any assay.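 The endpoint reported here, percent growth, reads 100 for growth as untreated, 0 for no net growth and -100 for all cells dead.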 Values without a mark were called inactive. The source made the active and inactive calls. The calls were made as follows: active = growth percent below 10; inactive = the rest.

How the values were obtained:
Assay in all cases: NCI-60 one-dose screen, 48 h (100 = growth as untreated, 0 = no growth, -100 = all killed)
Settings in all cases: 10 µM unless noted
DU-145 prostate = test system: DU-145 prostate
K-562 leukemia = test system: K-562 leukemia
MALME-3M melanoma = test system: MALME-3M melanoma
MDA-MB-231 breast = test system: MDA-MB-231 breast
RXF 393 renal = test system: RXF 393 renal
SF-268 CNS = test system: SF-268 CNS
SF-295 CNS = test system: SF-295 CNS
SF-539 CNS = test system: SF-539 CNS
UACC-257 melanoma = test system: UACC-257 melanoma
M14 melanoma = test system: M14 melanoma
HCT-15 colon = test system: HCT-15 colon
HT29 colon = test system: HT29 colon
SNB-75 CNS = test system: SNB-75 CNS
SNB-19 CNS = test system: SNB-19 CNS
U251 CNS = test system: U251 CNS
PC-3 prostate = test system: PC-3 prostate
SK-MEL-5 melanoma = test system: SK-MEL-5 melanoma
UACC-62 melanoma = test system: UACC-62 melanoma
LOX IMVI melanoma = test system: LOX IMVI melanoma
SK-MEL-28 melanoma = test system: SK-MEL-28 melanoma

Row | Structure (SMILES) | growth (DU-145 prostate) | growth (K-562 leukemia) | growth (MALME-3M melanoma) | growth (MDA-MB-231 breast) | growth (RXF 393 renal) | growth (SF-268 CNS) | growth (SF-295 CNS) | growth (SF-539 CNS) | growth (UACC-257 melanoma) | growth (M14 melanoma) | growth (HCT-15 colon) | growth (HT29 colon) [%] | growth (SNB-75 CNS) | growth (SNB-19 CNS) [%] | growth (U251 CNS) | growth (PC-3 prostate) | growth (SK-MEL-5 melanoma) | growth (UACC-62 melanoma) | growth (LOX IMVI melanoma) | growth (SK-MEL-28 melanoma) [%]
1 | COc1ccc(C2=Nc3c(N)ncnc3NC(c3ccc4c(c3)OCO4)C2)cc1 (stereo not given) | 97.1% | 113% | 105% | 73.9% | 66% | 89.6% | 118% | 90.3% | 116% | 73.8% | 94.8% | 93.2 | 66.2% | 85 | 94.3% | 77.2% | 88.2% | 80.6% | 94% | 101
2 | Nc1cc2c3c(cccc3c1)C(=O)N(CCN1CCCC1)C2=O | 28.4% | 14.7% | 41.5% | 55.2% | 48.2% | 33.7% | 44.5% | 29% | 51.3% | 49.4% | 30.3% | 26.2 | 48% | 41.9 | 28.9% | 40.8% | 9.37% (active) | 26.6% | 11.9% | 62.3
3 | COc1ccc(CN2C(=O)C(Cl)=C(Nc3cccc(C(F)(F)F)c3)C2=O)cc1 | 84.9% | 27.9% | 52.1% | 46.6% | 23.6% | 33.7% | 38.1% | 7.41% (active) | 54.9% | 63.5% | 34.8% | 57.1 | 66.9% | 44.7 | 28.2% | 19.2% | 63.3% | 58.1% | 25.2% | 55.2
4 | CC(C)(C)CC(C)(C)Nc1c(-c2ccncc2)nc2cnccn12 | 106% | 98.4% | 110% | 95% | 93.8% | 98.6% | 101% | 93.8% | 103% | 100% | 97.9% | 93 | 80.4% | 97.3 | 99.2% | 97.7% | 99.4% | 92.9% | 98.8% | 112
5 | COc1ccc(Cl)cc1NC(=O)C(Br)C(Br)C(=O)O (stereo not given) | 97.2% | -27% (active) | 46.2% | 46.2% | 44.4% | 19.7% | 99.8% | 77.7% | 60.8% | 75.9% | 67.5% | 108 | 103% | 122 | 49.9% | 56.3% | -82.2% (active) | 7.23% (active) | -69.8% (active) | 60.1
6 | O=C(CCc1nnc(CN(c2ccccc2)c2ccccc2)o1)c1nc2ccccc2[nH]1 | 104% | 76.3% | 94.3% | 75.3% | 113% | 93.6% | 95.6% | 97.5% | 103% | 102% | 97.4% | 93.4 | 86.9% | 92.7 | 94.9% | 76.3% | 99.4% | 69.4% | 80.3% | 112
7 | CC1=NOC(=O)/C1=C\c1ccc(O)cc1 | 111% | 98.2% | 100% | 95.1% | 115% | 98.4% | 99.6% | 98.8% | 101% | 103% | 104% | 106 | 77.9% | 99 | 101% | 101% | 101% | 100% | 96.8% | 103
8 | c1ccc(Nc2nc(-c3ccccn3)cs2)nc1 | 26.5% | 17.2% | 9.26% (active) | 38.9% | -18.8% (active) | 20.7% | 11.9% | 0.697% (active) | 11.5% | -32.8% (active) | 20.1% | 27.4 | 42.7% | 18.6 | 7.62% (active) | 38% | 11% | -14.6% (active) | 1.84% (active) | 50.3
9 | N/C(=N\c1nc2ccccc2s1)NC(=O)Nc1cccc(Cl)c1 | 52.4% | 13.9% | 42.6% | 59.4% | 68.6% | 55.9% | 40% | 2.83% (active) | 48.9% | 10.3% | 17.9% | 10.2 | 13.7% | 42.2 | 26.1% | 42.4% | 32.3% | 25.8% | 38.9% | 60.1
10 | O=C(COc1ccc(/C=C2\Oc3ccccc3C2=O)cc1)Nc1nc2c(s1)CCCC2 | -79.7% (active) | 20.9% | 22.6% | 22.2% | -5.41% (active) | -9.96% (active) | 101% | -95.7% (active) | 104% | 98.3% | 89.7% | 30.2 | -76.6% (active) | 83 | -44.4% (active) | 12.3% | 103% | 75.6% | -57.3% (active) | 117
11 | CC(C)CC(NC(=O)CN(Cc1ccccc1)S(C)(=O)=O)C(=O)O (stereo not given) | 104% | 78% | 98.8% | 111% | 80.3% | 109% | 96.4% | 90.9% | 103% | 97% | 101% | 97.4 | 80% | 91.6 | 103% | 90.1% | 95% | 89.2% | 100% | 100
12 | COC1=C(OC)C(=O)C(OC)=C(OC)C1=O | 101% | 87.2% | 101% | 46.3% | 95% | 94.4% | 97.7% | 114% | 107% | 105% | 108% | 104 | 106% | 99 | 105% | 95.5% | 105% | 102% | 90.7% | 105
13 | N#Cc1c(-c2cccc(Cl)c2)cc(-c2cccc(F)c2)[nH]c1=O | 98.6% | 85.5% | 99.9% | 89.9% | 88.7% | 95.6% | 91.2% | 94.3% | 102% | 101% | 90.2% | 107 | 85.8% | 91.1 | 86.7% | 85.3% | 89.4% | 76.8% | 89.6% | 97.9
14 | O=C(Cc1ccc(F)c(F)c1)Nc1cc(C2(C(F)(F)F)CC2)nn1Cc1ccccc1 | 20.5% | 13.3% | -37.7% (active) | -70.7% (active) | -26.9% (active) | 9.11% (active) | -1.31% (active) | 16.3% | -14.6% (active) | 20.2% | 6.24% (active) | 17.6 | -14.9% (active) | 13.3 | 4.6% (active) | -6.07% (active) | -80.8% (active) | -10.3% (active) | 5.44% (active) | 18.6
15 | Nc1n[nH]c2cc(F)c([C@@H]3Nc4c(F)cc5[nH]ncc5c4[C@H]4C5CCC(C5)[C@@H]34)cc12 (stereo not given in full) | -0.222% (active) | 11.6% | 46.3% | 15.5% | 41.3% | 10.5% | 15% | 4.53% (active) | 72.4% | 21.2% | 6.76% (active) | 17 | -20.9% (active) | 53.1 | 33.2% | 22.5% | 8.05% (active) | 35.3% | 20.2% | 52.8
